Results published in PubChem BioAssay (NCI).
Where “and” joins values, the source holds several entries; their conditions need not be identical. Equal entries are not always repeated. This is part of a sample that, as a whole, favours compounds with a hit. Of some 79,000 tested, about 15% had one in any assay. A structure can be active in one record and inactive in another. Calls of active or inactive are those of the source. No stated cut-off is given here; in the data, active means growth inhibition above about 70%; inactive means the rest.

Key:
[1] = NCI Yeast Anticancer Drug Screen. Data for the rad50 strain (AID 155);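 further: 0% = growth of vehicle-only cultures of the same strain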; settings: S. cerevisiae rad50 strain growth inhibition, stronger effect = higher value
Method in brief: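 Relative growth inhibition (compound vs vehicle) was measured in yeast with a defined repair-gene alteration.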

[2] = NCI Yeast Anticancer Drug Screen. Data for the mec2-1 strain (AID 157); settings: S. cerevisiae mec2-1 strain, stronger effect = higher value
Method in brief: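 Compounds were applied to mec2-1 yeast cells. Their growth was then compared with that of vehicle-treated cultures to give growth inhibition.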

[3] = NCI Yeast Anticancer Drug Screen. Data for the sgs1 mgt1 strain (AID 161);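 further: 0% = growth of cultures given vehicle only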; settings: S. cerevisiae sgs1 mgt1 strain, stronger effect = higher value
Method in brief: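 Growth of a repair-deficient yeast mutant was monitored after compound treatment and expressed as inhibition relative to vehicle-treated cultures.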

[4] = NCI Yeast Anticancer Drug Screen. Data for the cln2 rad14 strain (AID 165);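 further: 0% = growth equal to vehicle treated cultures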; settings: S. cerevisiae cln2 rad14 strain, stronger effect = higher value
Method in brief: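 Strain: cln2 rad14 yeast, altered in cell cycle control and DNA damage repair. Read-out: growth inhibition vs vehicle.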

[5] = NCI Yeast Anticancer Drug Screen. Data for the bub3 strain (AID 167); settings: S. cerevisiae bub3 mutant strain, stronger effect = higher value
Method in brief: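 Screening used yeast with an engineered genetic alteration affecting cell cycle control. Compound-exposed cultures were compared with vehicle cultures, and reduced growth was taken as inhibition.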

[6] = NCI Yeast Anticancer Drug Screen. Data for the mlh1 rad18 strain (AID 175); settings: S. cerevisiae mlh1 rad18 strain growth inhibition, stronger effect = higher value
Method in brief: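 A repair-deficient yeast strain is exposed to test compound, and growth is scored relative to vehicle-treated controls.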

[7] = at 5.0 µM (retest, dose inferred, filed as 0.5)
[8] = at 50.0 µM (retest, dose inferred, filed as 5.0)

## Nc1nc(CCl)cs1
[1]; [7]
  growth inhibition: -2% (inactive)
[1]; [8]
  growth inhibition: -5% (inactive)
[1]; at 50.0 µM
  growth inhibition: -2.05% (inactive) and -11.7% (inactive)
[2]; [7]
  growth inhibition: 0% (inactive)
[2]; [8]
  growth inhibition: -2% (inactive)
[2]; at 50.0 µM
  growth inhibition: -24.7% (inactive) and -9.55% (inactive)
[3]; [7]
  growth inhibition: 1% (inactive)
[3]; [8]
  growth inhibition: -3% (inactive)
[3]; at 50.0 µM
  growth inhibition: -17.6% (inactive) and -0.25% (inactive)
[4]; [7]
  growth inhibition: -7% (inactive)
[4]; [8]
  growth inhibition: -8% (inactive)
[4]; at 50.0 µM
  growth inhibition: 75.8% (active) and -22.8% (inactive)
[5]; [7]
  growth inhibition: -4% (inactive)
[5]; [8]
  growth inhibition: -7% (inactive)
[5]; at 50.0 µM
  growth inhibition: 52.4% (inactive) and 4.7% (inactive)
[6]; [7]
  growth inhibition: -2% (inactive)
[6]; [8]
  growth inhibition: -6% (inactive)
[6]; at 50.0 µM
  growth inhibition: 17.8% (inactive) and -17% (inactive)

## O=[N+]([O-])c1ccccc1
[1]; [7]
  growth inhibition: 11% (inactive)
[1]; [8]
  growth inhibition: 75% (active)
[1]; at 50.0 µM
  growth inhibition: 79.2% (active)
[2]; [7]
  growth inhibition: 3% (inactive)
[2]; [8]
  growth inhibition: 10% (inactive)
[2]; at 50.0 µM
  growth inhibition: -0.5% (inactive)
[3]; [7]
  growth inhibition: 3% (inactive)
[3]; [8]
  growth inhibition: 17% (inactive)
[3]; at 50.0 µM
  growth inhibition: 27.1% (inactive)
[4]; [7]
  growth inhibition: 4% (inactive)
[4]; [8]
  growth inhibition: 4% (inactive)
[4]; at 50.0 µM
  growth inhibition: 35.5% (inactive)
[5]; [7]
  growth inhibition: 2% (inactive)
[5]; [8]
  growth inhibition: 12% (inactive)
[5]; at 50.0 µM
  growth inhibition: 13.3% (inactive)
[6]; [7]
  growth inhibition: 6% (inactive)
[6]; [8]
  growth inhibition: 19% (inactive)
[6]; at 50.0 µM
  growth inhibition: 39.2% (inactive)

## C[CH2][Hg][Cl]
[1]; [7]
  growth inhibition: 99% (active) and 48% (inactive)
[1]; [8]
  growth inhibition: 99% (active)
[1]; at 50.0 µM
  growth inhibition: 93.1% (active)
[2]; [7]
  growth inhibition: 100% (active) and 46% (inactive)
[2]; [8]
  growth inhibition: 100% (active) and 93% (active)
[2]; at 50.0 µM
  growth inhibition: 95% (active)
[3]; [7]
  growth inhibition: 100% (active)
[3]; [8]
  growth inhibition: 100% (active) and 99% (active)
[3]; at 50.0 µM
  growth inhibition: 94.5% (active)
[4]; [7]
  growth inhibition: 99% (active) and 86% (active)
[4]; [8]
  growth inhibition: 99% (active)
[4]; at 50.0 µM
  growth inhibition: 93.3% (active)
[5]; [7]
  growth inhibition: 100% (active)
[5]; [8]
  growth inhibition: 99% (active)
[5]; at 50.0 µM
  growth inhibition: 93.7% (active)
[6]; [7]
  growth inhibition: 99% (active) and 35% (inactive)
[6]; [8]
  growth inhibition: 99% (active)
[6]; at 50.0 µM
  growth inhibition: 93.2% (active)

## CC(C)(C)OC(=O)NC(CSC(c1ccccc1)(c1ccccc1)c1cccs1)C(=O)O (configuration not stated)
[1]; [7]
  growth inhibition: 7% (inactive)
[1]; [8]
  growth inhibition: 97% (active)
[1]; at 50.0 µM
  growth inhibition: 95.7% (active)
[2]; [7]
  growth inhibition: 17% (inactive)
[2]; [8]
  growth inhibition: 99% (active)
[2]; at 50.0 µM
  growth inhibition: 69.2% (inactive)
[3]; [7]
  growth inhibition: 7% (inactive)
[3]; [8]
  growth inhibition: 99% (active)
[3]; at 50.0 µM
  growth inhibition: 96.5% (active)
[4]; [7]
  growth inhibition: 23% (inactive)
[4]; [8]
  growth inhibition: 99% (active)
[4]; at 50.0 µM
  growth inhibition: 78.8% (active)
[5]; [7]
  growth inhibition: 9% (inactive)
[5]; [8]
  growth inhibition: 99% (active)
[5]; at 50.0 µM
  growth inhibition: 14.2% (inactive)
[6]; [7]
  growth inhibition: 12% (inactive)
[6]; [8]
  growth inhibition: 99% (active)
[6]; at 50.0 µM
  growth inhibition: 83.2% (active)

## CC#N.FC(F)(F)C#CC(F)(F)F.FC(F)(F)C#CC(F)(F)F.FC(F)(F)C#CC(F)(F)F.[W]
[1]; [7]
  growth inhibition: 90% (active)
[1]; [8]
  growth inhibition: 99% (active)
[1]; at 50.0 µM
  growth inhibition: 99.4% (active)
[2]; [7]
  growth inhibition: 83% (active)
[2]; [8]
  growth inhibition: 99% (active)
[2]; at 50.0 µM
  growth inhibition: 99.5% (active)
[3]; [7]
  growth inhibition: 90% (active)
[3]; [8]
  growth inhibition: 99% (active)
[3]; at 50.0 µM
  growth inhibition: 99.7% (active)
[4]; [7]
  growth inhibition: 85% (active)
[4]; [8]
  growth inhibition: 99% (active)
[4]; at 50.0 µM
  growth inhibition: 99.2% (active)
[5]; [7]
  growth inhibition: 94% (active)
[5]; [8]
  growth inhibition: 99% (active)
[5]; at 50.0 µM
  growth inhibition: 99.6% (active)
[6]; [7]
  growth inhibition: 95% (active)
[6]; [8]
  growth inhibition: 99% (active)
[6]; at 50.0 µM
  growth inhibition: 99.3% (active)

## O=[N+]([O-])[O-].O=[N+]([O-])[O-].[Au].[Au].c1ccc([P-]c2ccccc2)cc1.c1ccc([P-]c2ccccc2)cc1
[1]; [7]
  growth inhibition: 62% (inactive)
[1]; [8]
  growth inhibition: 94% (active)
[1]; at 50.0 µM
  growth inhibition: 87.8% (active)
[2]; [7]
  growth inhibition: 47% (inactive)
[2]; [8]
  growth inhibition: 95% (active)
[2]; at 50.0 µM
  growth inhibition: 91.4% (active)
[3]; [7]
  growth inhibition: 59% (inactive)
[3]; [8]
  growth inhibition: 96% (active)
[3]; at 50.0 µM
  growth inhibition: 91.3% (active)
[4]; [7]
  growth inhibition: 29% (inactive)
[4]; [8]
  growth inhibition: 96% (active)
[4]; at 50.0 µM
  growth inhibition: 89.5% (active)
[5]; [7]
  growth inhibition: 53% (inactive)
[5]; [8]
  growth inhibition: 96% (active)
[5]; at 50.0 µM
  growth inhibition: 88.9% (active)
[6]; [7]
  growth inhibition: 72% (active)
[6]; [8]
  growth inhibition: 95% (active)
[6]; at 50.0 µM
  growth inhibition: 86.7% (active)

## COc1cc2c3c(c1)-c1c(ccc(OC)c1OC)CC3N(CCCl)CC2 (configuration not stated)
[1]; [7]
  growth inhibition: 15% (inactive)
[1]; [8]
  growth inhibition: 92% (active)
[1]; at 50.0 µM
  growth inhibition: 87% (active)
[2]; [7]
  growth inhibition: 11% (inactive)
[2]; [8]
  growth inhibition: 69% (inactive)
[2]; at 50.0 µM
  growth inhibition: 38.9% (inactive)
[3]; [7]
  growth inhibition: 7% (inactive)
[3]; [8]
  growth inhibition: 71% (active)
[3]; at 50.0 µM
  growth inhibition: 77.2% (active)
[4]; [7]
  growth inhibition: 7% (inactive)
[4]; [8]
  growth inhibition: 77% (active)
[4]; at 50.0 µM
  growth inhibition: 31.8% (inactive)
[5]; [7]
  growth inhibition: 13% (inactive)
[5]; [8]
  growth inhibition: 75% (active)
[5]; at 50.0 µM
  growth inhibition: 28.9% (inactive)
[6]; [7]
  growth inhibition: 12% (inactive)
[6]; [8]
  growth inhibition: 78% (active)
[6]; at 50.0 µM
  growth inhibition: 86.7% (active)

## CCCC[CH2][Pb]([CH2]CCCC)([CH2]CCCC)[O]C(C)=O
[1]; [7]
  growth inhibition: 99% (active)
[1]; [8]
  growth inhibition: 96% (active)
[1]; at 50.0 µM
  growth inhibition: 99% (active)
[2]; [7]
  growth inhibition: 99% (active)
[2]; [8]
  growth inhibition: 98% (active)
[2]; at 50.0 µM
  growth inhibition: 99.2% (active)
[3]; [7]
  growth inhibition: 100% (active)
[3]; [8]
  growth inhibition: 99% (active)
[3]; at 50.0 µM
  growth inhibition: 98.8% (active)
[4]; [7]
  growth inhibition: 99% (active)
[4]; [8]
  growth inhibition: 95% (active)
[4]; at 50.0 µM
  growth inhibition: 98% (active)
[5]; [7]
  growth inhibition: 100% (active)
[5]; [8]
  growth inhibition: 97% (active)
[5]; at 50.0 µM
  growth inhibition: 98% (active)
[6]; [7]
  growth inhibition: 99% (active)
[6]; [8]
  growth inhibition: 93% (active)
[6]; at 50.0 µM
  growth inhibition: 98.5% (active)

## Cc1ccccc1NC(=O)CBr
[1]; [7]
  growth inhibition: 39% (inactive)
[1]; [8]
  growth inhibition: 98% (active)
[1]; at 50.0 µM
  growth inhibition: 98.5% (active)
[2]; [7]
  growth inhibition: 12% (inactive)
[2]; [8]
  growth inhibition: 99% (active)
[2]; at 50.0 µM
  growth inhibition: 98.6% (active)
[3]; [7]
  growth inhibition: 37% (inactive)
[3]; [8]
  growth inhibition: 99% (active)
[3]; at 50.0 µM
  growth inhibition: 99.3% (active)
[4]; [7]
  growth inhibition: 18% (inactive)
[4]; [8]
  growth inhibition: 98% (active)
[4]; at 50.0 µM
  growth inhibition: 95.5% (active)
[5]; [7]
  growth inhibition: -38% (inactive)
[5]; [8]
  growth inhibition: 99% (active)
[5]; at 50.0 µM
  growth inhibition: 98.2% (active)
[6]; [7]
  growth inhibition: 37% (inactive)
[6]; [8]
  growth inhibition: 99% (active)
[6]; at 50.0 µM
  growth inhibition: 98.3% (active)
